Results as given in PubChem BioAssay.
“And” between values parts separate entries of the source, which are not always exact repeats. Identical values can stand only once. Results filed as inconclusive are left out. The source made the active and inactive calls.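 Rule for the calls, unless noted: active = normalized viability below 100% at a tested concentration; inactive = the rest.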

What was measured:
[1] = growth inhibition of DIPG glioma cells, dose response, cell-based, SU-DIPG-XVII, MIPE5.0, CellTiter-Glo, qHTS (AID 1347060; cut-off not given, nearly all actives have AC50 up to about 26 µM;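 for AC50: cells exposed to compound for 48 hours before viability readout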); conditions: SU-DIPG-XVII viability, CellTiter-Glo ATP luminescence
[2] = growth inhibition of DIPG glioma cells, dose response, cell-based, SU-DIPG-XIII, MIPE4.0, CellTiter-Glo, qHTS (AID 1347061; cut-off not given, nearly all actives have AC50 up to about 37 µM;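 note: cells exposed to compound for 48 hours before readout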); conditions: SU-DIPG-XIII viability, CellTiter-Glo ATP luminescence
[3] = growth inhibition of DIPG glioma cells, dose response, cell-based, JHH-DIPG-1, MIPE4.0, CellTiter-Glo, qHTS (AID 1347062; cut-off not given, nearly all actives have AC50 up to about 27 µM;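 for AC50: cells exposed to compound for two days before readout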); conditions: JHH-DIPG-1 viability, CellTiter-Glo ATP luminescence
[4] = growth inhibition of DIPG glioma cells, dose response, cell-based, SU-DIPG-IV, MIPE4.0, CellTiter-Glo, qHTS (AID 1347063; cut-off not given, nearly all actives have AC50 up to about 30 µM;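 note: compound exposure lasted 48 hours before the viability readout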); conditions: SU-DIPG-IV viability, CellTiter-Glo ATP luminescence
[5] = viability loss in pontine glioma line – cell-based, SU-DIPG-XXV, MIPE5.0, CellTiter-Glo, qHTS, dose response (AID 1347065; cut-off not given, nearly all actives have AC50 up to about 26 µM;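 note: cells exposed to compound for 48 hours before ATP readout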); conditions: CellTiter-Glo ATP luminescence
[6] = SU-DIPG-VI glioma cell viability, MIPE4.0 library, CellTiter-Glo luminescence, qHTS (AID 1347066; cut-off not given, nearly all actives have AC50 up to about 30 µM;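 note: cells exposed to compound for 48 hours before readout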); conditions: CellTiter-Glo ATP luminescence
[7] = JHH-DIPG-1 glioma cell viability, MIPE5.0 library, CellTiter-Glo luminescence, qHTS (AID 1347067; cut-off not given, nearly all actives have AC50 up to about 26 µM;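 note: cells exposed to compound for 48 hours before readout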); conditions: JHH-DIPG-1 glioma viability, CellTiter-Glo ATP luminescence
[8] = SU-DIPG-XXV glioma cell viability, MIPE5.0 library, qHTS (AID 1347068; cut-off not given, nearly all actives have IC50 up to about 30 µM;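 for IC50: cells exposed to compound for 48 hours before viability readout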)
[9] = sensitizers of A549 cells to miR-34 induction, primary screen, imaging, A549 dox-inducible miR-34, nuclei and caspase counts (AID 1347080;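 active = compounds whose cell count with miR-34 switched on is under 0.7 times the count with it off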); conditions: A549 miR-34 inducible, Hoechst nuclei count, 48 h
[10] = survival rescue of mitochondrial mutant cells in low glucose, primary screen, MELAS cybrids, Rieske KO mouse fibroblasts, CellTiter-Glo (AID 1508586;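 active = mean z-score across replicates of 1.96 or higher in either the MELAS or the Rieske mutant cell line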;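 note: z relative to plate mean and SD of compound and empty wells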)
[11] = modifiers of HSF1 nuclear foci, imaging, Selleck Cancer Library (AID 1347162; in the data active = plate-normalised HSF1 focus index below about 0.46); conditions: human cells, at 10 µM; SSMD: measured here: HSF1 foci SSMD mean; cell count: measured here: cell number; plate-normalised HSF1 focus index: stronger effect = lower value
[12] = ovarian cancer cell viability with rucaparib, profiling panel, oncology-focused library, rucaparib conditional (AID 1508598); conditions: patient-derived ovarian cancer cells, CellTiter-Glo viability, 144 h, stronger effect = lower value
[13] = growth inhibition of DIPG glioma cells, dose response, cell-based, SU-DIPG-XIII, MIPE5.0, CellTiter-Glo, qHTS (AID 1347064; cut-off not given, nearly all actives have AC50 up to about 23 µM); conditions: SU-DIPG-XIII viability, CellTiter-Glo ATP luminescence
[14] = stronger effect = lower value, cell number ratio, induced over uninduced
[15] = measured here: relative caspase fold change +Dox/-Dox
[16] = measured here: total cells with miR-34 induction, stronger effect = lower value
[17] = measured here: total cells without miR-34 induction
[18] = MELAS cybrid survival, CellTiter-Glo 48 h, stronger effect = higher value
[19] = Rieske KO mouse fibroblast survival, CellTiter-Glo 72 h
[20] = at 0.000305 µM, OCI-C5x cells, with rucaparib 10 µM, 100% = cells with rucaparib alone
[21] = at 0.000305 µM, OCI-C5x cells, without rucaparib
[22] = at 0.000305 µM, OCI-P5x cells, with rucaparib 20 µM, 100% = cells with rucaparib alone
[23] = at 0.000305 µM, OCI-P5x cells, without rucaparib
[24] = at 0.00122 µM, OCI-C5x cells, with rucaparib 10 µM, 100% = cells with rucaparib alone
[25] = at 0.00122 µM, OCI-C5x cells, without rucaparib
[26] = at 0.00122 µM, OCI-P5x cells, with rucaparib 20 µM, 100% = cells with rucaparib alone
[27] = at 0.00122 µM, OCI-P5x cells, without rucaparib
[28] = at 0.00488 µM, OCI-C5x cells, with rucaparib 10 µM, 100% = cells with rucaparib alone
[29] = at 0.00488 µM, OCI-C5x cells, without rucaparib
[30] = at 0.00488 µM, OCI-P5x cells, with rucaparib 20 µM, 100% = cells with rucaparib alone
[31] = at 0.00488 µM, OCI-P5x cells, without rucaparib
[32] = at 0.0195 µM, OCI-C5x cells, with rucaparib 10 µM, 100% = cells with rucaparib alone
[33] = at 0.0195 µM, OCI-C5x cells, without rucaparib
[34] = at 0.0195 µM, OCI-P5x cells, with rucaparib 20 µM, 100% = cells with rucaparib alone
[35] = at 0.0195 µM, OCI-P5x cells, without rucaparib
[36] = at 0.0781 µM, OCI-C5x cells, with rucaparib 10 µM, 100% = cells with rucaparib alone
[37] = at 0.0781 µM, OCI-C5x cells, without rucaparib
[38] = at 0.0781 µM, OCI-P5x cells, with rucaparib 20 µM, 100% = cells with rucaparib alone
[39] = at 0.0781 µM, OCI-P5x cells, without rucaparib
[40] = at 0.313 µM, OCI-C5x cells, with rucaparib 10 µM, 100% = cells with rucaparib alone
[41] = at 0.313 µM, OCI-C5x cells, without rucaparib
[42] = at 0.313 µM, OCI-P5x cells, with rucaparib 20 µM, 100% = cells with rucaparib alone
[43] = at 0.313 µM, OCI-P5x cells, without rucaparib
[44] = at 1.25 µM, OCI-C5x cells, with rucaparib 10 µM, 100% = cells with rucaparib alone
[45] = at 1.25 µM, OCI-C5x cells, without rucaparib
[46] = at 1.25 µM, OCI-P5x cells, with rucaparib 20 µM, 100% = cells with rucaparib alone
[47] = at 1.25 µM, OCI-P5x cells, without rucaparib
[48] = at 5 µM, OCI-C5x cells, with rucaparib 10 µM, 100% = cells with rucaparib alone
[49] = at 5 µM, OCI-C5x cells, without rucaparib
[50] = at 5 µM, OCI-P5x cells, with rucaparib 20 µM, 100% = cells with rucaparib alone
[51] = at 5 µM, OCI-P5x cells, without rucaparib

NC(=O)c1cccc(-c2cccc(OC(=O)NC3CCCCC3)c2)c1
-0.11: z-score [10, 19]
inactive: outcome [1] | outcome [2] | outcome [3] | outcome [4] | outcome [5] | outcome [6] | outcome [7] | outcome [8] | fold change [9, 14] 1.39 and 0.902 | z-score [10, 18] -0.288
5620 and 8620: cell count [9, 16]
4040 and 9560: cell count [9, 17]
1.45 and 0.843: fold change [9, 15]

CCN1CCN(Cc2ccc(-c3cc4c(N[C@H](C)c5ccccc5)ncnc4[nH]3)cc2)CC1
inactive: plate-normalised HSF1 focus index [11] 1.06 | viability [12, 20] 113% | viability [12, 21] 121% | viability [12, 23] 117% | viability [12, 24] 110% | viability [12, 25] 123% | viability [12, 27] 120% | viability [12, 28] 110% | viability [12, 29] 127% | viability [12, 30] 108% | viability [12, 31] 118% | viability [12, 32] 109% | viability [12, 33] 124% | viability [12, 35] 115% | viability [12, 36] 106% | viability [12, 37] 129% | viability [12, 38] 102% | viability [12, 39] 123% | viability [12, 40] 119% | viability [12, 41] 146% | viability [12, 43] 112% | viability [12, 45] 114% | viability [12, 47] 118% | viability [12, 49] 117% | viability [12, 51] 105%
1.68: SSMD [11]
active: AC50 [1] 14800 nM | AC50 [2] 5260 nM | AC50 [3] 13200 nM | AC50 [4] 46.9 nM | AC50 [5] 18600 nM | AC50 [6] 23500 nM | viability [12, 22] 97.2% | viability [12, 26] 100% | viability [12, 34] 98% | viability [12, 42] 98.7% | viability [12, 44] 96.1% | viability [12, 46] 90.3% | viability [12, 48] 70.8% | viability [12, 50] 64.4%
7280: cell count [11]

CC(C)C[C@H](NC(=O)[C@@H](NC(=O)c1cccc(-c2ccccc2)n1)[C@@H](C)O)B(O)O
active: AC50 [1] 45.6 nM | AC50 [2] 16600 nM | AC50 [3] 52.6 nM | AC50 [4] 23.5 nM | AC50 [5] 20.4 nM | AC50 [6] 66.2 nM | AC50 [7] 81.1 nM | IC50 [8] 25.7 nM

CCC[C@@H](C=O)NC(=O)[C@H](CC(C)C)NC(=O)[C@H](CC(C)C)NC(=O)OCc1ccccc1
active: AC50 [1] 332 nM | AC50 [2] 935 nM | AC50 [3] 372 nM | AC50 [4] 148 nM | AC50 [5] 186 nM | AC50 [6] 526 nM | AC50 [7] 525 nM | IC50 [8] 590 nM

Cc1cc2c(cc1C1(c3ccc(C(=O)O)cn3)CC1)C(C)(C)CCC2(C)C
2.63: SSMD [11]
7020: cell count [11]
inactive: outcome [1] | outcome [2] | outcome [3] | outcome [4] | outcome [13] | outcome [8] | plate-normalised HSF1 focus index [11] 1.16

CC(C)[C@H](C(=O)Nc1ccc(C(=O)NO)cc1)c1ccccc1
inactive: fold change [9, 14] 0.834 | plate-normalised HSF1 focus index [11] 0.833 | viability [12, 20] 112% | viability [12, 21] 136% | viability [12, 22] 105% | viability [12, 23] 114% | viability [12, 24] 116% | viability [12, 25] 139% | viability [12, 26] 102% | viability [12, 27] 116% | viability [12, 28] 104% | viability [12, 29] 135% | viability [12, 31] 107% | viability [12, 32] 101% | viability [12, 33] 139% | viability [12, 35] 110% | viability [12, 37] 145%
active: AC50 [1] 1860 nM | AC50 [2] 3720 nM | AC50 [3] 1870 nM | AC50 [4] 2350 nM | AC50 [5] 1320 nM | AC50 [6] 833 nM | viability [12, 30] 87.9% | viability [12, 34] 89.2% | viability [12, 36] 99.7% | viability [12, 38] 82.7% | viability [12, 39] 92.5% | viability [12, 40] 46.8% | viability [12, 41] 41.1% | viability [12, 42] 49.2% | viability [12, 43] 66.8% | viability [12, 44] 10.3% | viability [12, 45] 11% | viability [12, 46] 31.4% | viability [12, 47] 39.9% | viability [12, 48] 5.04% | viability [12, 49] 5.5% | viability [12, 50] 2.82% | viability [12, 51] 3.14%
7300: cell count [11]
1610: cell count [9, 16]
1930: cell count [9, 17]
1.7: fold change [9, 15]
-4.69: SSMD [11]

O=C(Nc1cccc(Nc2ncc(Br)c(NCCc3cnc[nH]3)n2)c1)N1CCCC1
0.495: z-score [10, 19]
inactive: outcome [8] | fold change [9, 14] 0.952 | z-score [10, 18] -0.631
0.914: fold change [9, 15]
2420: cell count [9, 16]
2540: cell count [9, 17]
active: AC50 [1] 4170 nM | AC50 [2] 16600 nM | AC50 [3] 16600 nM | AC50 [4] 16600 nM | AC50 [5] 1660 nM | AC50 [6] 14800 nM | AC50 [7] 3720 nM

O=C(O)c1ccc(Nc2ncc3c(n2)-c2ccc(Cl)cc2C(c2c(F)cccc2F)=NC3)cc1
2190: cell count [9, 17]
active: AC50 [1] 4170 nM | AC50 [5] 372 nM | AC50 [7] 16600 nM
0.65: z-score [10, 19]
0.787: fold change [9, 15]
inactive: outcome [2] | outcome [3] | outcome [4] | outcome [6] | fold change [9, 14] 0.96 | z-score [10, 18] -0.524
2100: cell count [9, 16]

C[C@@H]1CC[C@@]2(OC1)OC1CC3C4CC=C5CC(O)CCC5(C)C4CCC3(C)C1[C@@H]2C (stereo not given in full)
inactive: outcome [1] | outcome [2] | outcome [3] | outcome [4] | outcome [5] | outcome [6] | outcome [7] | outcome [8]

CN[C@@H](C)[C@H]1[C@H](O)C[C@@]2(C)[C@@H]3CC[C@H]4C(C)(C)[C@@H](NC)CC[C@@]45C[C@@]35CC[C@]12C
inactive: outcome [1] | outcome [2] | outcome [3] | outcome [4] | outcome [5] | outcome [6] | outcome [7] | outcome [8]

COC1CCC(N(C(=O)C2CCC(C)CC2)c2cc(C3=CCCCC3)sc2C(=O)O)CC1 (stereo not given)
inactive: outcome [1] | outcome [2] | outcome [3] | outcome [4] | outcome [5] | outcome [7] | outcome [8]
